Screening results from PubChem BioAssay.
In the library only some 6.2% were active in any assay of this set; here they are far more common.
HT1080NT lethal – kills 2HG-producing HT-1080-NT fibrosarcoma cells; HT-1080-NT fibrosarcoma viability, CellTiter-Glo ATP luminescence, 48 h; Potency, µM (titrated, usually from 46.1 µM), usual class: cytotoxic; 360,000 compounds, 1.6% hits;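 also: NT is the 2HG producing partner of a matched IDH1 knockdown line; nearly all actives have a fitted effect of over 55% in size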
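Fibrosarcoma NT cells, 750 per well in 5% FBS RPMI, were exposed to compound for 48 hours. Viability: CellTiter-Glo luminescence.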
HT1080 IDH1KD tx – HT-1080 IDH1 knockdown cell toxicity (counter line); HT-1080 IDH1 knockdown viability, ATP luminescence, 48 h; Potency, µM (titrated, usually from 46.1 µM), most hits filed as cytotoxic; 360,000 compounds, 2% hits
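Cytotoxicity counter-line: IDH1KD HT-1080, 48 h, CellTiter-Glo. Curves classed by r2, magnitude and activity.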
ATXN2 expr inh – inhibitors of ATXN2 expression. HEK-293 ATXN2-luciferase reporter, luminescence, 24 h. 360,000 compounds, 0.72% hits. Potency, µM (titrated, usually from 57 µM), usual class: inhibitors. AID 1745845; also: nearly all actives have a fitted effect of over 55% in size
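qHTS (up to 57 uM final) was run with 24 h compound exposure of reporter cells at 37 °C. Each well was multiplexed: SteadyGlo luminescence measured ATXN2-luciferase expression after a fluorogenic Gly-Phe-AFC viability readout (25 uM final).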
KB-V1 cytotox – kills drug-selected multidrug resistant KB-V1 cells; Potency, µM (titrated, usually from 46.1 µM), hits mostly cytotoxic; KB-V1 MDR cells viability, CellTiter-Glo, 72 h; AID 1347076; 400,000 compounds, 3.4% hits; also: nearly all actives have a fitted effect of over 60% in size
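Luminescent ATP read-out (CellTiter-Glo, 10 min) measures survival of drug-selected KB-V1 MDR cells after 72 h, 37 degrees C compound exposure. Medium: phenol-red-free DMEM, 10% FBS. Values from fitted concentration-response curves.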
ATXN viability – viability counter-screen for ATXN expression inhibitors | S2 cells (HEK-293 line with an ATXN2-luciferase reporter) viability, CellTiter-Fluor protease fluorescence, 24 h | Potency, µM (titrated, usually from 56.7 µM), usual class: cytotoxic | 400,000 compounds, 0.49% hits; also: nearly all actives have a fitted effect of over 40% in size
KB-3-1 cytotox – kills parental KB-3-1 adenocarcinoma cells; KB-3-1 viability, CellTiter-Glo ATP luminescence, 72 h; Potency, µM (highest dose often 46.1 µM), actives largely listed as cytotoxic; 400,000 compounds, 1.4% hits; also: nearly all actives have a fitted effect of over 60% in size
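72 h, 37 °C compound treatment of KB-3-1 parental cells; CellTiter-Glo added, 10 min, luminescence read. Data corrected against DMSO-only plates and normalized before curve fitting.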
Numbers stand for hits. Calls follow the shape of the dose curve; as a rule, active = well fitted curve in the direction sought with a large enough effect; inconclusive = small, poorly fitted or top-dose-only effect, or another doubt; inactive = no such curve, though single readings can be large; an effect the other way counts as inactive or inconclusive.

What do the screens show for `O=C(Nc1ccc2oc(=O)ccc2c1)c1ccc(-c2ccccc2[N+](=O)[O-])o1`?
HT1080NT lethal: 18µM; HT1080 IDH1KD tx: inconclusive; ATXN2 expr inh: inactive; KB-V1 cytotox: inactive; ATXN viability: inactive; KB-3-1 cytotox: inactive

How did Cc1ccc(C(=O)Nc2cccc(-c3nc(CNC(=O)C4(C)CC4)c(C)o3)c2)s1 do in these assays?
ATXN viability: inactive

Results for CCCCNC(=S)NNC(=O)c1csc(C(C)C)c1 ?
HT1080NT lethal: inactive; HT1080 IDH1KD tx: inactive; ATXN2 expr inh: inactive; KB-V1 cytotox: 23µM; ATXN viability: inactive; KB-3-1 cytotox: inactive

What do the screens show for `COc1ccc2c(c1)c1c(c(=O)n(-c3cccc(Cl)c3)c(=O)n1C)n2C`?
ATXN2 expr inh: inactive; KB-V1 cytotox: inconclusive; ATXN viability: inactive; KB-3-1 cytotox: inactive

What do the screens show for `CCOc1cc(/C=C2/SC(=S)NC2=O)ccc1OC(=O)c1ccco1`?
HT1080NT lethal: 12µM; HT1080 IDH1KD tx: inconclusive; ATXN2 expr inh: inactive; KB-V1 cytotox: inactive; ATXN viability: inconclusive; KB-3-1 cytotox: inactive

Results for Cc1ccsc1/C=N/NC(=O)c1ccc2c(c1)OCCO2 ?
HT1080NT lethal: inactive; HT1080 IDH1KD tx: inactive; ATXN2 expr inh: inactive; KB-V1 cytotox: inactive; ATXN viability: inactive; KB-3-1 cytotox: inactive

How did CCc1nc2ccc(C(=O)NC3CCN(C)CC3)cn2c1N(C)CCC(C)C do in these assays?
HT1080NT lethal: 16.4µM; HT1080 IDH1KD tx: inconclusive; ATXN2 expr inh: inactive; KB-V1 cytotox: inactive; ATXN viability: inactive; KB-3-1 cytotox: inactive

How did C[C@@H]1CN(Cc2ccc3c(c2)CN(Cc2cccc4c2OCO4)CCO3)C[C@H](C)O1 do in these assays?
ATXN viability: inactive

Results for Cc1ccc(-c2csc(-c3cc4c([nH]c3=O)CC(c3ccccc3)CC4=O)n2)cc1 (centres undefined) ?
ATXN2 expr inh: inactive; KB-V1 cytotox: inconclusive; ATXN viability: inactive; KB-3-1 cytotox: 0.82µM

Results for C=CCn1c(=O)/c(=C/c2ccc(Cl)cc2)s/c1=C(/C#N)c1nnc2n1CCCCC2 ?
HT1080NT lethal: inactive; HT1080 IDH1KD tx: inactive; ATXN2 expr inh: 22.4µM; KB-V1 cytotox: inactive; ATXN viability: 17.8µM; KB-3-1 cytotox: inactive

How did COc1ccccc1CNc1cc(CSc2ccc(Cl)cc2)nc(C)n1 do in these assays?
HT1080NT lethal: inconclusive; HT1080 IDH1KD tx: inconclusive; ATXN2 expr inh: inactive; KB-V1 cytotox: 14.6µM; ATXN viability: inactive; KB-3-1 cytotox: inconclusive

Results for COc1ccc(N(CC(=O)Nc2ccccc2SC)S(C)(=O)=O)cc1OC ?
HT1080NT lethal: inactive; HT1080 IDH1KD tx: inactive; KB-V1 cytotox: inactive; KB-3-1 cytotox: inactive

How did O=C(c1cccc(Cn2cccn2)c1)N1CCC(n2c(C3CCCO3)nc3cc(C(F)(F)F)ccc32)CC1 (centres undefined) do in these assays?
ATXN viability: inactive

How did CCOc1ccc2[nH]c3c(NCCc4ccc(OC)c(OC)c4)ncnc3c2c1 do in these assays?
HT1080NT lethal: inconclusive; HT1080 IDH1KD tx: inconclusive; ATXN2 expr inh: 18µM; KB-V1 cytotox: inactive; ATXN viability: inconclusive; KB-3-1 cytotox: inactive

Results for COc1ccc(S(=O)(=O)N2CCN(CC(=O)c3c(N)n(C)c(=O)n(C)c3=O)CC2)cc1OC ?
HT1080NT lethal: inactive; HT1080 IDH1KD tx: inactive; KB-V1 cytotox: inactive; ATXN viability: inactive; KB-3-1 cytotox: inactive

Results for N#CCC1c2ccccc2CCN1C(=O)Nc1ccc(C(F)(F)F)cc1 (centres undefined) ?
HT1080NT lethal: inconclusive; HT1080 IDH1KD tx: inconclusive; ATXN2 expr inh: inactive; KB-V1 cytotox: inactive; ATXN viability: inactive; KB-3-1 cytotox: inactive

What do the screens show for `Oc1cc(-c2nc(-c3ccccc3)[nH]c2-c2ccncc2)ccc1Cl`?
ATXN2 expr inh: inactive

Results for Cc1ccc(C)c(CNC(=O)C2CCN(c3nc4ccccc4nc3C(F)(F)F)CC2)c1 ?
ATXN2 expr inh: inactive; KB-V1 cytotox: inactive; ATXN viability: inactive; KB-3-1 cytotox: inactive

Results for CCN(CC)S(=O)(=O)c1cccc(C(=O)N/N=C/c2ccccc2OCC(=O)O)c1 ?
HT1080NT lethal: inactive; HT1080 IDH1KD tx: inactive; ATXN2 expr inh: inactive; KB-V1 cytotox: inactive; ATXN viability: inactive; KB-3-1 cytotox: inactive

How did Cc1cc(=O)c2ccccc2n1CC(=O)NCc1ccccc1 do in these assays?
HT1080NT lethal: inactive; HT1080 IDH1KD tx: inactive; ATXN2 expr inh: inactive; KB-V1 cytotox: 4.6µM; ATXN viability: inactive; KB-3-1 cytotox: inactive

Results for COc1cc(OC)c(N(C)C(=O)Cn2ncc3c([nH]c4ccccc43)c2=O)cc1Cl ?
ATXN2 expr inh: inactive; KB-V1 cytotox: inactive; ATXN viability: inconclusive; KB-3-1 cytotox: inactive

How did CC(NC(=O)c1ccc(Cn2cc([N+](=O)[O-])cn2)o1)c1ccccc1 (centres undefined) do in these assays?
HT1080NT lethal: inactive; HT1080 IDH1KD tx: inactive; ATXN2 expr inh: inactive; KB-V1 cytotox: inactive; ATXN viability: inactive; KB-3-1 cytotox: inactive

Results for O=C(NCCc1ccccc1)c1cc(-c2ccccc2)c(N2CCOCC2)s1 ?
HT1080NT lethal: inactive; HT1080 IDH1KD tx: inactive; ATXN2 expr inh: inactive; KB-V1 cytotox: inactive; ATXN viability: inactive; KB-3-1 cytotox: inactive

Results for COc1ccc2c(=O)c3c(=O)n(Cc4ccco4)c(C(C)C)nc3oc2c1 ?
HT1080NT lethal: inactive; HT1080 IDH1KD tx: inactive; ATXN2 expr inh: inactive; KB-V1 cytotox: 21µM; ATXN viability: inactive; KB-3-1 cytotox: inactive

How did COc1ccc(CC(N)c2csc(NC(=O)c3ccccc3OC)n2)cc1 (centres undefined) do in these assays?
HT1080NT lethal: inconclusive; HT1080 IDH1KD tx: inactive; ATXN2 expr inh: 22µM; KB-V1 cytotox: inactive; ATXN viability: inconclusive; KB-3-1 cytotox: inactive

What do the screens show for `CCOc1cc(/C=C/C(=O)c2ccc3c(c2)OCCO3)ccc1OCC(=O)N(C)C`?
HT1080NT lethal: inconclusive; HT1080 IDH1KD tx: 18.4µM; ATXN2 expr inh: inconclusive; KB-V1 cytotox: 16.4µM; ATXN viability: inactive; KB-3-1 cytotox: inconclusive

How did Cc1nc(-c2ccc(S(=O)(=O)N(C)Cc3ccccc3)cc2)co1 do in these assays?
ATXN2 expr inh: inconclusive; KB-V1 cytotox: inactive; ATXN viability: inactive; KB-3-1 cytotox: inactive

Results for COc1cc(F)ccc1-c1cc(C(=O)Nc2ccc(C)c(NS(C)(=O)=O)c2)[nH]n1 ?
HT1080NT lethal: inactive; HT1080 IDH1KD tx: inactive; ATXN2 expr inh: inactive; KB-V1 cytotox: inactive; ATXN viability: inactive; KB-3-1 cytotox: inactive

How did COc1ccc(/C=C(/CC(=O)NCc2ccc(Cl)cc2)c2nc3ccccc3s2)cc1 do in these assays?
HT1080NT lethal: inactive; HT1080 IDH1KD tx: inactive; ATXN2 expr inh: inactive; KB-V1 cytotox: 10µM; ATXN viability: inactive; KB-3-1 cytotox: inactive

What do the screens show for `O=C(O)c1ccc(Cn2cc(C(F)(F)F)ccc2=O)cc1`?
HT1080NT lethal: inactive; HT1080 IDH1KD tx: inactive; KB-V1 cytotox: inactive; ATXN viability: inactive; KB-3-1 cytotox: inactive

Results for O=C(Nc1c(Cl)cncc1Cl)c1ccc(OC(F)F)c(OCC2CC2)c1 ?
ATXN2 expr inh: inactive
